Screening data from PubChem.
This is a sample that favours compounds with a hit; in the whole collection about 0.88% have one here.
TRHR PAM = allosterically enhances the human TRH receptor; TRHR cells, fluo-8 calcium fluorescence, EC20 TRH enhancement; hit rate 0.66% among 360,000; P34981; enhancement, % at 2 µM; AID 493056; in the data active = enhancement above about 30%; note: 0% is about no effect
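TRHR-expressing cells loaded with fluo-8 calcium dye were read kinetically (ex 480/em 530) during compound addition, then stimulated with an EC20 of TRH (10 nM final). Enhancement of the Gq-mediated intracellular calcium response was scored.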
Epigenetic derep = regulators of epigenetic silencing causing reporter derepression in mouse cells. hit rate 0.2% among 280,000. Potency, µM (titrated, usually from 53.9 µM), for inactives: at the highest dose GFP activation, hits mostly activators. murine LDR cells, GFP reporter derepression, 30 h; note: potency is the fitted concentration of half-maximal effect; % of control where 0% means no effect; nearly all actives have a fitted effect of over 60% in size
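Murine LDR cells carrying a silenced, genomically integrated CMV-driven GFP reporter were exposed to compound for 30 hours at 37 C. After PBS washes, GFP-positive cells (20–120 um objects) were counted by laser-scanning microplate cytometry.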
IL-2 act = IL-2 activation; AID 652025; activation, % (series mostly up to about 46 µM); IL-2 activation reporter assay, cell-based qHTS; stimulated with anti-CD3/CD4/CD28 beads; in transgenic mouse T cells; hit rate 0.065% among 360,000; in the data active = activation above about 50%; inconclusive = mostly about 30% to 49%; note: 0% is about no effect
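Unstimulated transgenic mouse T cells; 60-min compound exposure; bead-based TCR/CD4/CD28 stimulation; 18 h culture, 37 degrees C; dual fluorescence (EGFP, DsRed) plate cytometry.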
MBNL1-CUG inh = inhibitors of human MBNL1 binding to CUG repeat RNA; AID 2675; Potency, µM (series often up to 57.5 µM), for inactives: at the top dose activity change, negative = inhibition, most hits filed as inhibitors; TR-FRET MBNL1-His/biotin-(CUG)12 binding, 665/545 ratio; hit rate 0.036% among 280,000; Q9NR56; active = well fitted inhibition curve with a large enough effect in the signal ratio, with a control signal flat, not every such curve was filed as active; inconclusive = small, poorly fitted or top-dose-only effect, or effect the other way, or a change in a side signal; inactive = no such curve, though single readings can be large or run the other way; the % refers to the signal ratio; note: potency is the fitted concentration of half-maximal effect; % is set by controls: 0 for no effect and ±100 for the full control effect
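MBNL1-His + Biotin-(CUG)12, cpd titration 92 nM–58 uM; Tb anti-His Ab 0.055 ng/ul, SA-XL665 5 nM (final); 60 min RT; ratiometric 665/545 nm, Ex 340 nm; normalized to buffer and full-complex controls.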
CBFb RUNX1 block = CBF-beta/RUNX1 interaction disruption; Potency, µM (top dose mostly 59.8 µM), without a hit: top-dose activity, negative = inhibition, usual class: inhibitors; 230,000 tested, under 10 active; AlphaScreen CBFb-His/RUNX1-biotin binding, biochemical; note: % of control where 0% means no effect
Target sequence (Q01196 whole entry, looked up): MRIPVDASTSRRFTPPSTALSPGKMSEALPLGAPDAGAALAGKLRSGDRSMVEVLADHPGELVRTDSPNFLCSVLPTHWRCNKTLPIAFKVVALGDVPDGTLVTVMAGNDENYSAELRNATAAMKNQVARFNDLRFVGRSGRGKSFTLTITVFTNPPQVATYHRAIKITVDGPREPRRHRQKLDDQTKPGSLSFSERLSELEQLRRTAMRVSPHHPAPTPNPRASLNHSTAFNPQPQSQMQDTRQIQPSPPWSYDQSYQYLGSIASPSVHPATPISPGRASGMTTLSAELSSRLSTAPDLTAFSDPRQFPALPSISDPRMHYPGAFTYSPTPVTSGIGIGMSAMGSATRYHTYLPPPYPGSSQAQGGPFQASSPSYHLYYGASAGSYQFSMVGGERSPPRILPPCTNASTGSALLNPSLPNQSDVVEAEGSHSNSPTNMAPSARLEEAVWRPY
Target sequence (Q13951 whole entry, looked up): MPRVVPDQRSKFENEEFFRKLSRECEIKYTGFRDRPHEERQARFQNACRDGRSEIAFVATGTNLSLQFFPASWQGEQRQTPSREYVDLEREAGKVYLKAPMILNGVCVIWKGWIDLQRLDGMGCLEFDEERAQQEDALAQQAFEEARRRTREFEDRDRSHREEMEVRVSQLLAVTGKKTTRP
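His-tagged CBF-beta and biotinylated RUNX1 (30 nM each) were premixed 20 min at room temperature, exposed to compound for 15 min, then given nickel-chelate and streptavidin AlphaScreen beads (50 ng each). After 90 min, AlphaScreen signal was read.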
TRHR ag = activates the human TRH receptor | P34981 | TRHR cells, calcium flux fluo-8, FDSS agonist mode | activation, % at 2 µM | hit rate 0.18% among 360,000; in the data active = activation above about 30%; note: 0% is about no effect
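TRHR-expressing cells, plated overnight in medium with 10% serum, were loaded with fluo-8 calcium dye at room temperature. After a 10 s baseline, library compound was pin-added and calcium release was recorded kinetically (ex 480/em 530) as agonist response.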
Numbers without * were called inactive; ? = inconclusive; / = not tested or not shown; ! = not confirmed by another sample; [ ] = remark or other dose. Unless noted, calls come from the whole dose curve; as a rule, active = well fitted curve in the direction sought with a large enough effect; inconclusive = small, poorly fitted or top-dose-only effect, or another doubt; inactive = no such curve, though single readings can be large; an effect the other way counts as inactive or inconclusive.

SMILES | TRHR PAM | Epigenetic derep | IL-2 act | MBNL1-CUG inh | CBFb RUNX1 block | TRHR ag
Cc1ccc(-c2nnc(SCC(=O)NC3CCCC3)nc2-c2ccc(C)cc2)cc1 | -13 | 5% | / | / | / | 0
O=C(Cn1nc(C(=O)O)c2ccccc2c1=O)Nc1cc(C(F)(F)F)ccc1-n1cncn1 | 13 | / | 1 | / | / | 0
CCOc1ccc(Nc2nc(N)c([N+](=O)[O-])c(N3CCOCC3)n2)cc1 | 38* | / | -1 | 7% | / | 1
CN(C(=O)COc1cc(C(F)(F)F)nn1C)c1ccccc1 | 35* | 2% | -1 | -1% | 0% | 0
CCOc1ccc(NC(=O)Cn2c(=O)n(CCC(=O)NCCc3ccccc3)c(=O)c3ccccc32)cc1 | 2 | 3% | / | / | / | 0
COCCNC(=O)CN1C(=O)COc2ccc(S(=O)(=O)N3CCCC3)cc21 | 33* | 4% | / | / | / | 0
O=S(=O)(c1ccc2c(c1)OCCO2)N1CCN(S(=O)(=O)c2ccccc2F)CC1 | 7 | / | / | / | / | 1
CCc1cc(/C(Cc2cscn2)=N\O)c(O)cc1O | 30* | 1% | 2 | -3% | 1% | 1
COc1ccc(N2CCN(C3CCCCC3NS(=O)(=O)c3ccc(Cl)cc3)CC2)cc1 (stereo unspecified) | -3 | / | -2 | -4% | / | 9
O=C(NCCc1ccccc1)C1CCN(Cc2cc3ccccc3n2Cc2cccc(Cl)c2)CC1 | 31* | -1% | / | / | / | 0
CCOC(=O)C1=NN(C(=O)c2ccc(C)cc2)C(O)(c2ccc(Cl)cc2)C1 (stereo unspecified) | -2 | 7% | 3 | -3% | -18% | 49*
Cc1c(CCOC(=O)C23CC4CC(CC(C4)C2)C3)sc[n+]1CC#N | 41* | -1% | -1 | -1% | 5% | 0
COc1ccc(CCn2c(=O)c3cccnc3n(CC(=O)Nc3ccc(C)c(F)c3)c2=O)cc1OC | -8 | 3% | / | / | / | 1
Nc1c(C(=O)c2ccccc2)sc2nsc(SCCN3CCOCC3)c12 | 11 | ? | 5 | ? | -6% | 89*
NS(=O)(=O)c1ccc(CCNC(=O)C2CCCN2S(=O)(=O)c2cccc3nsnc23)cc1 (stereo unspecified) | 32* | / | -5 | ? | / | 0
CSc1nsc2nc(=O)c(/C=C3\C(C)=Nc4ccccc43)c(N)n12 | -2 | 3% | 0 | -1% | -17% | 1
COc1ccc(-c2ncn(CCC#N)c2[N+](=O)[O-])cc1 | 33* | -1% | 0 | ? | -10% | -1
Cc1cc(C)n(-c2ccc(NC(=O)C3CCCCN3Cc3cccc4c3OCO4)cc2)n1 (stereo unspecified) | 30* | / | -3 | 3% | / | 0
CC1(C)Cc2c(cnn2-c2ccc(F)cc2)C(NC(=O)CCN2CCCCO2)C1 (stereo unspecified) | 37* | / | 0 | 5% | / | 0
Oc1ccc(-c2csc(-c3c[nH]c4ccccc34)n2)c(O)c1 | 40* | 0% | -1 | 34% | 0% | 0
O=C1Nc2ccccc2/C1=C/c1cnc(-c2ccccc2)[nH]1 | -7 | 22µM* | 1 | / | 1% | 8
COc1ccc(C(CC(=O)O)c2ccc3c(c2)OCO3)cc1 (stereo unspecified) | -1 | / | -2 | -10% | / | 0
NS(=O)(=O)c1cccc(NC(=O)COc2ccc([N+](=O)[O-])cc2)c1 | 33* | -1% | -2 | ? | -14% | 0
O=C(O)c1ccc(-n2c(/C=C\c3ccc(O)cc3)nc3ccccc3c2=O)cc1 | 12 | -2% | / | / | / | 2
CCn1c(=O)c2sccc2n2c(CCCC(=O)N3CCN(c4ccc(OC)cc4)CC3)nnc12 | 3 | 2% | / | / | / | -1
SMILES | TRHR PAM | Epigenetic derep | IL-2 act | MBNL1-CUG inh | CBFb RUNX1 block | TRHR ag
CC(C)(C)c1ccc(OCc2ccc(C(=O)Nc3cccnc3)o2)cc1 | 38* | / | -1 | -2% | / | -1
COc1cc(C)ccc1OCCn1c(-c2ccc(Cl)cc2)nc2ccccc2c1=O | 5 | 1% | / | / | / | 0
CC1=CC(C)(C)N2C(=O)C3(C(C#N)=C(N)Oc4cc(O)ccc43)c3cccc1c32 (stereo unspecified) | 32* | -1% | 1 | 1% | -11% | 0
COc1ccc(/C=C2\SC(=S)N(CC3CCCO3)C2=O)cc1 (stereo unspecified) | 2 | 0% | 2 | 11% | -20% | 1
Cc1cc(C)c(N)c(C(=O)O)c1 | 38* | -2% | 0 | -6% | 14% | 1
C/C(=N\NC(=O)c1nnn(-c2nonc2N)c1-c1ccc2c(c1)OCO2)c1cccs1 | 31* | / | 0 | 3% | / | 13
CCOc1ccc(CCNC(=O)c2cc3cccc4c3n2CCS4)cc1 | 4 | 5% | / | / | / | 0
O=C1CCC(=O)c2ccc3c4c(ccc1c24)CC3 | / | / | 0 | / | / | /
CCOC(=O)N1CCN(C(=O)c2cc3cc(Br)ccc3oc2=O)CC1 | 41* | 1% | -1 | -5% | 3% | 0
COCCNC(=S)N/N=C(\C)c1ccc2cc(OC)ccc2c1 | 0 | 7.9µM* | 0 | ? | 6% | 0
COc1ccc(NC(=O)C(NC(=O)/C=C\c2ccc3c(c2)OCO3)c2ccccc2)cc1 (stereo unspecified) | 0 | 10% | / | / | / | 1
Cc1ccc(Nc2nnc(-c3cc4c(ccc5ccccc54)oc3=O)s2)cc1 | 4 | -1% | / | / | / | -1
CC(=C\c1ccccc1)/C=C1/SC(=S)N(CCC(=O)Nc2ccccn2)C1=O | 2 | -1% | / | 7% | -8% | 1
Clc1cccc(Cl)c1CNC1CCCC1 | 8 | 4% | 104* | -7% | 2% | 0
Cn1c(=O)n(C)c2cc([N+](=O)[O-])c(N3CCN(C(=O)c4cccc(F)c4)CC3)cc21 | -4 | -1% | 4 | ? | -6% | 0
Cc1nn(-c2ccc(N3CCOCC3)nn2)c(C)c1CCC(=O)NCc1ccc(F)cc1 | 34*! | 0% | -4 | 2% | / | 0
Cc1ccc(C2C3=C(CCCC3=O)OC3=C2C(=O)CCC3)cc1 | 40* | -1% | 0 | -3% | 3% | -1
N#C/C(=C\c1ccc(-c2ccc(F)cc2F)o1)c1nc2ccccc2[nH]1 | -1 | 7.9µM* | / | / | / | 78*
CCNc1nc(C#N)nc2c1ncn2-c1cccc(Cl)c1 | 1 | / | / | / | / | 0
Cc1ccc2[nH]c(O)c(N=NC(N)=S)c2c1 | -7 | 5% | 0 | / | -9% | 0
Cc1[nH]c(=O)[nH]c1C(=O)CCCCC(=O)O | -1 | -1% | 1 | 0.089µM* | / | 1
